Entries with a potency or affinity are not part of this list. Inconclusive results are not listed. Activity calls are given as the source filed them.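 How the source made its calls: active means compound whose half-maximal dose for viability loss stays within twice the top tested dose at all three treatment times; inconclusive means treatment times disagree in their calls; inactive means inactive at every treatment time.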
Test: cytotoxicity in SNB-19 CNS tumor cells – cell-based, Alamar Blue fluorescence, 8/24/48 h, dry powder, HRAS target identification, dose response (AID 720600)
Conditions: SNB-19 viability, 8-48 h; series mostly up to 35 µM

Row | SMILES | outcome
1 | CCC(=O)N(c1ccc(OC)c(Cl)c1)C(C(=O)NCCc1ccccc1)c1cccs1 (configuration not stated) | inactive
2 | Cc1onc(C(=O)N2CCN(C(c3ccncc3)c3ccncc3)CC2)c1[N+](=O)[O-] | inactive

Reference: PubChem BioAssay AID720600 (Broad Institute, 2013)
